In PubChem BioAssay AID588579 (National Center for Advancing Translational Sciences (NCATS), 2011) one finds Potency and activity, negative = inhibition data, which are given here for 85 compounds.

Where “and” joins values, the source holds several entries; their conditions need not be identical. Identical values can stand only once. The campaign covered roughly 400,000 compounds. About 2,200 (0.55%) were called active. Roughly 1% stayed inconclusive and do not appear here. Calls come from the whole dose curve; as a rule, active = well fitted inhibition curve with a large enough effect; inconclusive = small, poorly fitted or top-dose-only effect, or another doubt; inactive = no such curve, though single readings can be large or run the other way. What follows is part of a selection rich in actives, with near analogues and random picks from the rest. A call without a number means that no potency is given here. Positions of bridges follow the written chain, without caps; N, C: chain ends. Residues, ends and D or L forms follow the SMILES beside them.
Potency is the fitted concentration of half-maximal effect.

For the test, the target named is DNA polymerase kappa (Homo sapiens) (UniProt Q9UBT6). The test is described as follows: qHTS for Inhibitors of Polymerase Kappa. The conditions noted are these: purified Pol kappa, fluorescent DNA synthesis assay, 10 min; series mostly up to 107 µM. The gist of the method: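 Readout: fluorescence, taken kinetically at 0 and 10 min. Conditions: 10 nM Pol kappa, 15 min RT compound preincubation, 50 nM substrate final. Controls: enzyme-free buffer wells.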
Sequence of DNA polymerase kappa (Homo sapiens) (Q9UBT6 whole entry, looked up): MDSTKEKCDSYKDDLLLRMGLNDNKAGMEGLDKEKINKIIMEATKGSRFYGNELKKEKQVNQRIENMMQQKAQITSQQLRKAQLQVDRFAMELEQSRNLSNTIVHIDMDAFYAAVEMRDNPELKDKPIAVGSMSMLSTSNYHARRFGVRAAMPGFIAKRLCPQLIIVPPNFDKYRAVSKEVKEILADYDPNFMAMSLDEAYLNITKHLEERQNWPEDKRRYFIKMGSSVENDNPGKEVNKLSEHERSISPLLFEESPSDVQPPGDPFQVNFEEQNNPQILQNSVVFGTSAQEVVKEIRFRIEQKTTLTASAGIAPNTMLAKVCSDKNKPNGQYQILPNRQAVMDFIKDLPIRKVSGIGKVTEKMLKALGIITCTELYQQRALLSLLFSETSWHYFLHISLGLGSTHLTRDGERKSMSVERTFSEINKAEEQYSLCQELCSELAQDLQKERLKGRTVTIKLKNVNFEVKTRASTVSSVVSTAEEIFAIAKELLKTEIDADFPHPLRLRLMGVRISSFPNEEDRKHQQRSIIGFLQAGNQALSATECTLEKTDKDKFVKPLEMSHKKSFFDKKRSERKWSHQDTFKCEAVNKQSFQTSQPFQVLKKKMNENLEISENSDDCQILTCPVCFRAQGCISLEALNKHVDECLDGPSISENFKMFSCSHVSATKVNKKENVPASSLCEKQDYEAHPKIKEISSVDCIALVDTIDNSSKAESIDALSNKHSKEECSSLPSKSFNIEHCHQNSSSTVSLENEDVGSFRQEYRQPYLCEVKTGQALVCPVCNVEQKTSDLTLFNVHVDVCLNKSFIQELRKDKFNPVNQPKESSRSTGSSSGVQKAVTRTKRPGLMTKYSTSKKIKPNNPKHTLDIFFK
On the technique in general: Quantitative high-throughput screening tests each substance at several concentrations.
Take `COc1cccc(-c2cc(=O)c3cc(NC(=O)c4ccc(C)cc4)ccc3[nH]2)c1`: the Potency entry is “inactive”. Turning to `O=P(O)(O)OC[C@H](O)CO`, the Potency entry was “inactive”. `CCC(CCC(C)C1CCC2C3CC=C4CC(O)CC[C@@]4(C)C3CC[C@@]12C)C(C)C` (stereo not given in full): the activity, negative = inhibition was 8.1% [at 19.4 µM] (inactive).

On to `O=[N+]([O-])c1cccc(/C([O-])=C(/C(=S)Nc2ccccc2F)[n+]2ccccc2)c1`, for which the Potency entry was “inactive”.

Consider `Cc1cccc(CNc2ccnc(-c3cccnc3)n2)c1`, for which the Potency result is “inactive”. For the compound `C=C1/C(=C\C=C2\CCCC3(C)C2CCC3C(C)/C=C/C(O)C2CC2)CC(O)CC1O` (stereo not given), the activity, negative = inhibition was 0.818% [at 60.1 µM] (inactive). Consider `CC(C)[C@@H]1NC(=O)[C@H](Cc2ccccc2)NC(=O)[C@@H](CC(=O)O)NC(=O)CNC(=O)[C@H](CCCNC(=N)N)NC1=O`, for which the activity, negative = inhibition is 4% [at 19.4 µM] (inactive). Take `C=COC(=O)N1CCN(/[N+]([O-])=N/Oc2ccc([N+](=O)[O-])cc2[N+](=O)[O-])CC1`: the Potency result was “inactive”.

Consider `CC(=O)c1cccc(Nc2ccc3cc(S(=O)(=O)N4CCC(C)CC4)ccc3n2)c1`, for which the Potency entry was “inactive”. As to `C=C1C(=CC=C2CCC[C@@]3(C)[C@@H]2CC[C@H]3[C@H](C)CCCC(C)C)C[C@@H](O)C[C@@H]1O`, the activity, negative = inhibition is -13.8% [at 19.4 µM] (inactive). For the compound `C=C[C@](C)(O)CCC1C(=C)CCC2[C@@](C)(CO)CCC[C@@]12C` (stereo not given in full), the Potency result was “inactive”. For `CC(=O)CC(c1ccccc1)C1C(=O)Oc2ccccc2C1=O` (stereo not given), the Potency entry is “inactive”.

Consider `CCOC(=O)CSC1=Nc2ccccc2C2=NC(CCC(=O)NCc3ccc(F)cc3)C(=O)N12` (stereo not given), for which the Potency entry is “inactive”. On the same count and under the same terms, next, `Cc1ccc(C(=O)N/C(=C\c2ccco2)C(=O)NC2CCS(=O)(=O)C2)cc1` (stereo not given): “inactive”. Still for that read-out and setting: next, `COCCn1c(=O)c(CCc2ccccc2)nc2cnc(N3CCNCC3)nc21`: “inactive”; `O=C(NC(=S)Nc1ncccn1)c1ccccc1Br`: “inactive”. Consider `COc1ccc(-c2ccnc(SCC(=O)N3CCOCC3)n2)cc1`, for which the Potency entry was “inactive”. For the compound `CO/N=C(\C(=O)N[C@@H]1C(=O)N2C(C(=O)O)=C(COC(C)=O)CS[C@H]12)c1csc(N)n1` (stereo in doubt), the Potency was 35.5 µM (active) and 79.4 µM (active) and 39.8 µM (active). Same read-out and setting: next, `O=C(CSc1nc2ccccc2c(=O)[nH]1)Nc1nc(-c2ccc(Br)cc2)cs1`: 20 µM (active); `N#Cc1ccccc1-c1ccc2ncnc(NCc3cccnc3)c2c1`: “inactive”. As to `COc1cccc(NC(=O)COC(=O)/C=C/c2ccco2)c1`, the Potency was 79.4 µM (active).

With `O=c1c(-c2cccs2)nc2cnc(Oc3ccccc3)nc2n1-c1ccccc1`, the Potency entry was “inactive”. Turning to `O=C1COc2ccc(-c3csc(-c4ccc(Cl)cc4)n3)cc2N1`, the Potency entry was “inactive”. Still for that read-out and setting: the same measure for `COc1cccc(Cn2c(=O)cnc3cncnc32)c1`: “inactive”. On the same count and under the same terms, the same measure for `O=C(c1ccc(CS(=O)(=O)c2ccccc2)o1)N1CCN(c2ccccc2)CC1`: 79.4 µM (active); for `Cc1ccccc1NC(=O)Cn1c(=O)n(CCc2ccccc2)c(=O)c2ccccc21`: “inactive”.

With `CC(C)(C(=O)NO)c1ccccc1`, the Potency entry was “inactive”.

Take `CCNc1ncc2ncc(=O)n(Cc3cccc(OC)c3)c2n1`: the Potency entry is “inactive”. The same measure, in the same setting: the same measure for `COc1cc(/C=C2\C(=N)N3N=C(CC(=O)N4CCOCC4)SC3=NC2=O)cc(OC)c1OC`: 31.6 µM (active); for `NC(=O)Nc1ccc(/C=C/c2ccnc3ccccc23)cc1`: “inactive”. As to `CC(C)(O)c1ccccc1CC[C@H](SCC1(CC(=O)O)CC1)c1cccc(/C=C/c2ccc3ccc(Cl)cc3n2)c1`, the activity, negative = inhibition is -3.16% [at 19.4 µM] (inactive). For the compound `COc1ccccc1CCn1c(=O)c(-c2cn(C)c3ccccc23)nc2cncnc21`, the Potency result was “inactive”. Consider `COc1cc(OC)c2c(c1Cl)OC1(C2=O)C(O)=CC(=O)CC1C` (stereo not given), for which the activity, negative = inhibition is -8.8% [at 60.1 µM] (inactive). `O=C(c1cccc(F)c1)N1CCC2(CCCN(Cc3ccncc3)C2)CC1`: the activity, negative = inhibition was -4.21% [at 60.1 µM] (inactive). `C=CC(=O)c1ccc2ccccc2c1`: the activity, negative = inhibition was 7.32% [at 19.4 µM] (inactive). In the case of `CCN(Cc1ccncc1)C(=O)[C@@H](CO)c1ccccc1`, the activity, negative = inhibition was -2.15% [at 12 µM] (inactive) and -8.7% [at 19.4 µM] (inactive).

For `Cc1nc2cnc(N3CCNCC3)nc2n(Cc2ccc(F)cc2)c1=O`, the activity, negative = inhibition is -14.4% [at 60.1 µM] (inactive). As to `Nc1ccc(/C=C/c2ccnc3ccccc23)c([N+](=O)[O-])c1`, the Potency result is “inactive”. On to `COc1cccc(Cn2c(=O)c(CCc3ccccc3)nc3cnc(N(C)C)nc32)c1`, for which the Potency result was “inactive”. For the compound `Cc1cccc(-c2cc(=O)c3cc(C)ccc3o2)c1`, the activity, negative = inhibition is -11.6% [at 19.4 µM] (inactive). In the case of `COc1ccc2[nH]c(C(=O)N/N=C/c3cc(OC)c(OC)c(OC)c3)cc2c1`, the Potency is 50.1 µM (active). Still for that read-out and setting: next, `COc1c(O)cc2oc(-c3ccc(O)c(O)c3)cc(=O)c2c1O`: 5.01 µM (active) and 752 nM (active); `O=C(c1cnccn1)N1CCC2(CCN(Cc3cc(C(F)(F)F)cc(C(F)(F)F)c3)CC2)CC1`: “inactive”.

On to `CCN1CCN(C(=O)C2CCN(S(=O)(=O)c3cc(Cl)ccc3Cl)CC2)CC1`, for which the Potency result was “inactive”.

Regarding `COC(=O)[C@@H]1CC2=CC(=O)CC[C@]2(C)[C@@]23O[C@@H]2C[C@@]2(C)[C@@H](CC[C@@]24CCC(=O)O4)[C@H]13`, the Potency entry is “inactive”. As for `CC(C)(C)c1ccc(C(=O)C[n+]2cccc3cc(Cl)ccc32)cc1`, the Potency entry is “inactive”. The same measure, in the same setting: next, `O=C(O)c1c(Br)c(Br)c(Br)c(Br)c1C1c2ccc(O)cc2Oc2cc(O)ccc21`: 1.12 µM (active); `CN(c1ccccc1)S(=O)(=O)c1ccc(Cl)c(C(=O)OCC(=O)N2CCOCC2)c1`: “inactive”; `CCc1ccc(NC(=O)C2CCCN2S(=O)(=O)c2ccc3nc(-c4ccccc4)[nH]c3c2)cc1` (stereo not given): 89.1 µM (active). Still for that read-out and setting: the same measure for `CN(C)c1ccc(/C=C/c2c3ccccc3nc3ccccc23)cc1`: “inactive”. Same read-out and setting: next, `Nc1ncnc2c1c(I)cn2[C@@H]1C[C@H](N)[C@@H](O)[C@H]1O`: “inactive”; `COc1ccc(Nc2cc(C(=O)NCCCN(C)c3ccccc3)c3ccccc3n2)c(OC)c1`: “inactive”; `c1ccc(CSc2nnc(-c3ccco3)c(-c3ccco3)n2)cc1`: 20 µM (active). With `O=C(Nc1ccc([N+](=O)[O-])cc1)c1cnn2c1NC(=C1CC1)C=C2C(F)F`, the Potency result is “inactive”. On the same count and under the same terms, the same measure for `CC1(C)C=Cc2c(ccc(C(=O)/C=C/c3ccccc3)c2O)O1`: “inactive”. As to `COCCNC(=O)Nc1ccc2nc(-c3ccco3)c(-c3ccco3)nc2c1`, the Potency was 3.16 µM (active). Take `COc1cc(NS(=O)(=O)c2ccc3c(c2)OCC(C(=O)N2CCCC2)O3)cc(OC)c1` (stereo not given): the Potency entry is “inactive”. Same read-out and setting: next, `CC(C)(CNC(=O)c1ccc(Cl)c(S(=O)(=O)N2CCc3ccccc3C2)c1)N1CCOCC1`: “inactive”; `O=C1OC(C(O)CO)C(O)=C1O` (stereo not given): “inactive”. Same read-out and setting: next, `COc1ccc(Oc2ncc3nc(C)c(=O)n(-c4ccccc4)c3n2)cc1`: “inactive”; `O=C(c1cc2cc(Br)cc(Br)c2oc1=O)N1CCOCC1`: “inactive”. As for `CN(C(=O)COC(=O)c1cc(-c2ccco2)nc2ccccc12)C1CCS(=O)(=O)C1` (stereo not given), the Potency was 20 µM (active). On the same count and under the same terms, the same measure for `COc1ccc(/C=C/c2ccccn2)cc1OC`: “inactive”; for `CC1(C)OC2CC3C4CCC5=CC(=O)CCC5(C)C4(F)C(O)CC3(C)[C@]2(C(=O)CCl)O1` (stereo not given in full): “inactive”. Consider `COc1ccc(-c2c(C)c3ccc(O)c(CN4CCN(C)CC4)c3oc2=O)cc1OC`, for which the Potency entry is “inactive”. Still for that read-out and setting: the same measure for `O=c1c(-c2ccc(F)cc2)nc2cnc(N3CCNCC3)nc2n1Cc1cccs1`: “inactive”. Same read-out and setting: next, `Cc1ccc(C)c(Nc2nnc(-c3ccc(C)c(S(=O)(=O)N4CCCCC4)c3)c3ccccc23)c1`: 79.4 µM (active). Same read-out and setting: next, `NC(=O)[C@H]1CC2(CC(c3cccc(NC(=O)[C@H]4CCC(=O)N4)c3)=NO2)CN1C(=O)c1ccccc1C(=O)c1ccccc1` (stereo not given in full): “inactive”.

For the compound `CCOc1ccc(NC(=O)c2ccc(NC(=O)COC(=O)c3ccc(NC(=O)CC#N)cc3)cc2)cc1`, the Potency is 22.4 µM (active). Turning to `COc1c(O)c2c(=O)cc(OC)c3c4c(OC)cc(=O)c5c(O)c(OC)c6c(c(c1C[C@@](C)(O)[C@H]6C(C)=O)c23)c54`, the Potency entry is “inactive”. On the same count and under the same terms, next, `Cc1ccc(Cl)cc1NC(=O)CCS(=O)(=O)c1ccc(Br)s1`: “inactive”; `C[C@@H](O)[C@@H]1NC(=O)[C@H](CCCCN)NC(=O)[C@H](Cc2c[nH]c3ccccc23)NC(=O)[C@H](Cc2ccccc2)NC(=O)[C@H](Cc2ccccc2)NC(=O)[C@H](CC(N)=O)NC(=O)[C@H](CCCCN)NC(=O)[C@@H](NC(=O)[C@@H]2CCCN2)CSSC[C@@H](C(=O)N[C@@H](CCCCN)C(=O)O)NC(=O)[C@H](CO)NC(=O)[C@H](CO)NC(=O)[C@H](Cc2ccccc2)NC1=O` (H-PCKNFFWKTFSSCK-OH; disulfide 2-13): “inactive”. As to `COc1cccc(NC(=O)COC(=O)c2ccc3ccccc3n2)c1`, the Potency result is “inactive”. `N#Cc1cccc(-c2nc3cnc(N4CCNCC4)nc3n(C3CC3)c2=O)c1`: the Potency entry was “inactive”. `CS(=O)(=O)c1ccc2c(c1)SC1=NC(=O)/C(=C/c3ccco3)C(=N)N12`: the Potency was 35.5 µM (active). Still for that read-out and setting: the same measure for `COc1c2c(cc3occ(-c4ccc5c(c4)OCO5)c(=O)c13)OC(C)(C)C=C2`: “inactive”; for `Cc1nnc2n1N=C(c1ccc3c(c1)NC(=O)CO3)CS2`: “inactive”. Turning to `Cc1ccc(-c2nn(-c3ccccc3)cc2/C=C2\SC(=S)N(CCCCCC(=O)O)C2=O)o1`, the Potency is 79.4 µM (active). Still for that read-out and setting: next, `Cc1ccccc1-c1ccc(C(=O)O)s1`: “inactive”. Take `CC1=C(/C=C/C(C)=C/C=C/C(C)=C/C=C/C=C(C)/C=C/C=C(C)/C=C/C(=O)[C@]2(C)C[C@@H](O)CC2(C)C)C(C)(C)C[C@H](O)C1`: the activity, negative = inhibition is -16.6% [at 60.1 µM] (inactive).

Turning to `CN(C(=N)N)c1ccc(/C=C2\C=Cc3ccccc32)cc1`, the Potency result was “inactive”.

On to `Nc1nc2c(ncn2[C@@H]2O[C@H](COP(=O)(O)OP(=O)(O)OP(=O)(O)O)[C@@H](O)C2O)c(=O)[nH]1` (stereo not given in full), for which the activity, negative = inhibition is -4.75% [at 19.4 µM] (inactive).

For the compound `Cc1csc[n+]1CCC1CCCCC1`, the Potency result was “inactive”. Still for that read-out and setting: the same measure for `O=c1ccc2c(-c3ccccc3S(=O)(=O)O)c3ccc(O)c(O)c3oc-2c1O`: 0.708 µM (active). The same measure, in the same setting: the same measure for `CC(C)C(N)C(=O)OCCOCn1cnc2c(=O)[nH]c(N)nc21` (stereo not given): “inactive”.
